Assay results taken from PubChem BioAssay.
The source made the active and inactive calls. Unless noted, the rule behind the calls is not given here.

Columns and labels:
[1] = compounds binding Alexa647 anti-His antibody – biochemical, small-molecule microarray, 635 nm fluorescence, artefact control for SMM control protein annotation, primary screen (AID 1128); details: higher = more signal;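 note: score merges feature fluorescence with signal-to-noise for each printed compound spot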
[2] = tested on: Human papillomavirus type 1a E7 protein (residues 1-88); assay: HPV1a E7 small-molecule binders, primary screen, biochemical, small-molecule microarray, residues 1-88, 635 nm (AID 1129); details: small-molecule microarray binding, fluorescence 635 nm; higher = more signal
[3] = molecular target: Focal adhesion kinase 1 (Homo sapiens) (UniProt Q05397); assay: PTK2 protein binding on printed compound slides – biochemical, small-molecule microarray, 635/667 nm fluorescence, BSA, DTT, primary screen (AID 1130); details: 635 nm fluorescence, higher = more signal;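 note: composite of spot emission at 667 nm and signal to noise over triplicate slides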
[4] = tested on: Fibrinogen (Alexa647-labelled); assay: Alexa647-fibrinogen binding to printed small molecules – biochemical, small-molecule microarray, 635/667 nm fluorescence, artefact control for SMM control-protein annotation, profiling panel (AID 1131); details: fibrinogen-A647 binding fluorescence, higher = more signal;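 note: z-score merges 667 nm fluorescence with per-spot signal-to-noise over triplicate slides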
[5] = molecular target: Follistatin (Homo sapiens) (UniProt P19883); assay: FST protein binding to printed compounds – biochemical, small-molecule microarray, 635/667 nm fluorescence, primary screen (AID 1132); details: 635 nm fluorescence, higher = more signal
[6] = molecular target: Fibroblast growth factor 2 (Homo sapiens) (UniProt P09038); assay: basic fibroblast growth factor binding to printed compounds – biochemical, small-molecule microarray, 635/667 nm fluorescence, primary screen (AID 1133); details: FGF2, fluorescence 635/667, higher = more signal
[7] = JC-1 mitochondrial potential readout, lung cancer cells – cell-based, A549, JC-1 fluorescence, basal, 24 h, 100 nL, profiling panel (AID 1138); details: higher = more signal;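 note: A549 lung adenocarcinoma cells under basal conditions with no added stimulus; test concentration not given here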
Lefty1 = Lefty1 protein binding to printed compounds – biochemical, small-molecule microarray, 635/667 nm fluorescence, primary screen (AID 1139); details: fluorescence 635/667, higher = more signal
[8] = tested on: wheat germ agglutinin (Triticum aestivum), Alexa647-labelled; assay: Alexa647-WGA lectin binding to printed small molecules – biochemical, small-molecule microarray, 635/667 nm fluorescence, artefact control for SMM control-protein annotation, profiling panel (AID 1140); details: WGA-A647 binding, 635 nm fluorescence, higher = more signal;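 note: score merges 667 nm feature emission with signal to noise over triplicate slides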
[9] = molecular target: Luciferin 4-monooxygenase (Photinus pyralis) (UniProt P08659); assay: inhibition of purified Photinus pyralis luciferase – biochemical, luminescence, purified enzyme, 2006 set, primary screen (AID 1141); details: purified firefly luciferase, SteadyGlo luminescence, 30 min; higher = more signal, called active from +8 up or from −8 down;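 note: cell-free assay with purified firefly luciferase at 100 ng per well in PBS; test concentration not given here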
[10] = tested on: Wnt5a (protein binding on small-molecule microarray); assay: small molecules binding Wnt5a protein – biophysical, small-molecule microarray, 635/667 nm fluorescence, primary screen (AID 1142); details: 635 nm fluorescence, higher = more signal;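 note: fluorescence read at 667 nm with signal to noise per printed feature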
[11] = ATP-based viability of Huh7 replicon cells – cell-based, CellTiter-Glo luminescence, basal, 48 h, cytotoxicity control for HCV replication inhibitor project, primary screen (AID 1143); details: higher = more signal, called active from +8 up or from −8 down;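 note: Huh7 hepatoma cells carrying a hepatitis C replication reporter with no stimulus; test concentration not given here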
[12] = Pseudomonas biofilm growth suppression – PAO1 strain, BacTiter-Glo luminescence, LB-PBS, primary screen (AID 1144); details: P. aeruginosa PAO1 biofilm, 12 h, higher = more signal
[13] = basal CRE-LacZ reporter activity in PC12 – cell-based, unstimulated, primary screen (AID 1145); details: no forskolin, luminescence, 4.5 h, higher = more signal, called active from +8 up or from −8 down
[14] = forskolin-driven CRE-LacZ activity in PC12 – cell-based, CRE-LacZ reporter, forskolin-stimulated, primary screen (AID 1146); details: luminescence, 4.5 h, higher = more signal, called active from +8 up or from −8 down;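 note: PC12 cells with 6xCRE LacZ reporter stimulated by forskolin 10 µM; beta-galactosidase reporter signal reflecting CREB driven transcription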
[15] = molecular target: Streptavidin (Streptomyces avidinii) (UniProt P22629); assay: compounds binding control protein streptavidin – biophysical, small-molecule microarray, 635/667 nm fluorescence, artefact control for SMM compound annotation, primary screen (AID 1147); details: higher = more signal;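 note: signal reflects streptavidin binding to arrayed compounds as a control protein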
[16] = probe aInhba binding on compound microarray – biochemical, small-molecule microarray, 635/667 nm fluorescence, primary screen (AID 1148); details: higher = more signal;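 note: score merges 667nm spot fluorescence with signal-to-noise for antibody binding to printed compounds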
Torsin-1A (Homo sapiens) [17] = molecular target: Torsin-1A (Homo sapiens) (UniProt O14656); assay: TOR1A wild-type binding on microarray – cell lysate, small-molecule microarray, lysate, 635/667 nm, primary screen (AID 1149); details: COS7 hTOR1A-WT lysate, 635 nm fluorescence, higher = more signal
Torsin-1A (Homo sapiens) [18] = molecular target: Torsin-1A (Homo sapiens) (UniProt O14656); assay: torsin A mutant lysate binding on microarrays – cell lysate, small-molecule microarray, COS7 lysate, 635/667 nm fluorescence, primary screen (AID 1150); details: COS7 hTOR1A mutant lysate, 635 nm fluorescence, higher = more signal;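 note: score pools 667 nm emission and signal to noise measuring lysate protein binding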
[19] = tested on: Sonic hedgehog protein (Shh); assay: Sonic hedgehog microarray binding compounds – biochemical, small-molecule microarray, 635/667 nm fluorescence, primary screen (AID 1151); details: 635 nm fluorescence, higher = more signal;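 note: Shh protein binding to compounds spotted on small-molecule microarray slides; score combines spot fluorescence intensity with signal-to-noise across triplicate slides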

Chain of Focal adhesion kinase 1 (Homo sapiens) (Q05397 whole entry, looked up): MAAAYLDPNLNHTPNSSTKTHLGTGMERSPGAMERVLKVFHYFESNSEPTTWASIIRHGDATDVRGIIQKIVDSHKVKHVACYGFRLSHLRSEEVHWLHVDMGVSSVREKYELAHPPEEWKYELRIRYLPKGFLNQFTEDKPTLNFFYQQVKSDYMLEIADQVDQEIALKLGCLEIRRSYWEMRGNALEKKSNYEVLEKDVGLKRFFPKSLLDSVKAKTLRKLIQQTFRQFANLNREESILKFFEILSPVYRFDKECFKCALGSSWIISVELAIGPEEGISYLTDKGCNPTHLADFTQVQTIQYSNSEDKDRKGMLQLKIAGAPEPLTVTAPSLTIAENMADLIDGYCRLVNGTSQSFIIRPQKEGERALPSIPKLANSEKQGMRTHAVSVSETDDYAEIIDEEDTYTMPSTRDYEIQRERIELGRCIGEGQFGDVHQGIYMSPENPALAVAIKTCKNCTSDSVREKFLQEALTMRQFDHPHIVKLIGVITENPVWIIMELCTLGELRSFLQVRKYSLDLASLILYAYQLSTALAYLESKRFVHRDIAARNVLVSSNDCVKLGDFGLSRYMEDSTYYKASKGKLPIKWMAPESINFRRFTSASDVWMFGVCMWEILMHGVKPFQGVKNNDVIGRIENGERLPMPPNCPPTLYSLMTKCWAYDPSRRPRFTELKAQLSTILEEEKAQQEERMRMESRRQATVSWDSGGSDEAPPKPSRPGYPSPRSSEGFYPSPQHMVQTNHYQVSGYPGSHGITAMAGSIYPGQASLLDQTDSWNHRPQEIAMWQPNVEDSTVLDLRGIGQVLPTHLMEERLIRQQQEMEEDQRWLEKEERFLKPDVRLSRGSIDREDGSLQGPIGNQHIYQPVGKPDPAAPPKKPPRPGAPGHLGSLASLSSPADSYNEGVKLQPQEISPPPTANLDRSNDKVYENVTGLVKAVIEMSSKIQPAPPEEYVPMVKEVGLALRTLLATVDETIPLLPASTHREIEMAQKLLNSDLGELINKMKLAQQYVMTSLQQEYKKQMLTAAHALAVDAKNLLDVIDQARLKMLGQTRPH
Chain of Fibroblast growth factor 2 (Homo sapiens) (P09038 whole entry, looked up): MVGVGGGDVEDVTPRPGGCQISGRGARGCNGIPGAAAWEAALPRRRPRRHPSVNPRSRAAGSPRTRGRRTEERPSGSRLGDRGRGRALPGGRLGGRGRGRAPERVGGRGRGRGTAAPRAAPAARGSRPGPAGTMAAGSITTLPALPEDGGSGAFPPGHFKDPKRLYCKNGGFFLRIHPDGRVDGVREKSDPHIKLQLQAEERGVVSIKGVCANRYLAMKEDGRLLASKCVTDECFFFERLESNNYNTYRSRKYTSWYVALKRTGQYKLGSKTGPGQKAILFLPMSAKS
Chain of Follistatin (Homo sapiens) (P19883 whole entry, looked up): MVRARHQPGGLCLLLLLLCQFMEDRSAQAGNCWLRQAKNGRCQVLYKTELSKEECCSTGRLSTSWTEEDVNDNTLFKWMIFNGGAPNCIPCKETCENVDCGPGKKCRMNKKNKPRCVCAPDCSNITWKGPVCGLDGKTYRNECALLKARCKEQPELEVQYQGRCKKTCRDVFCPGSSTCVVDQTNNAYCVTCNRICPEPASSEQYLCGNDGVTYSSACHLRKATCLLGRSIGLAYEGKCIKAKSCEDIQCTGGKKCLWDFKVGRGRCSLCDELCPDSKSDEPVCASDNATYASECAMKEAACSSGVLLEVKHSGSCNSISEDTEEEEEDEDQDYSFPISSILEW
Chain of Torsin-1A (Homo sapiens) (O14656 whole entry, looked up): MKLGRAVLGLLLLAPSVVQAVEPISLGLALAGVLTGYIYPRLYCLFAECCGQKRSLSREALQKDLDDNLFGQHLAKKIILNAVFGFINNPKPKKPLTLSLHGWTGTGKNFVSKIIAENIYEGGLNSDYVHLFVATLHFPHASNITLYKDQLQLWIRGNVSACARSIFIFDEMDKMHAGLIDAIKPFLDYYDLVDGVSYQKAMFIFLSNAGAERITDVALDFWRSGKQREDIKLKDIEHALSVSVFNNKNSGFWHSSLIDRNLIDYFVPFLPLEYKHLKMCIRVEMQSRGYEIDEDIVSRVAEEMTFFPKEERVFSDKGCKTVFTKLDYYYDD
Chain of Streptavidin (Streptomyces avidinii) (P22629 whole entry, looked up): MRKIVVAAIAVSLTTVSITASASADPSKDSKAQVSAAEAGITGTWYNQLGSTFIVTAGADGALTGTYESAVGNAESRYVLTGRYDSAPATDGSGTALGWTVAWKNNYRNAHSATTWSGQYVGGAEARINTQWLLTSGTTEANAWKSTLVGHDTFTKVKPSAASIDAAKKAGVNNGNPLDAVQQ
Chain of Luciferin 4-monooxygenase (Photinus pyralis) (P08659 whole entry, looked up): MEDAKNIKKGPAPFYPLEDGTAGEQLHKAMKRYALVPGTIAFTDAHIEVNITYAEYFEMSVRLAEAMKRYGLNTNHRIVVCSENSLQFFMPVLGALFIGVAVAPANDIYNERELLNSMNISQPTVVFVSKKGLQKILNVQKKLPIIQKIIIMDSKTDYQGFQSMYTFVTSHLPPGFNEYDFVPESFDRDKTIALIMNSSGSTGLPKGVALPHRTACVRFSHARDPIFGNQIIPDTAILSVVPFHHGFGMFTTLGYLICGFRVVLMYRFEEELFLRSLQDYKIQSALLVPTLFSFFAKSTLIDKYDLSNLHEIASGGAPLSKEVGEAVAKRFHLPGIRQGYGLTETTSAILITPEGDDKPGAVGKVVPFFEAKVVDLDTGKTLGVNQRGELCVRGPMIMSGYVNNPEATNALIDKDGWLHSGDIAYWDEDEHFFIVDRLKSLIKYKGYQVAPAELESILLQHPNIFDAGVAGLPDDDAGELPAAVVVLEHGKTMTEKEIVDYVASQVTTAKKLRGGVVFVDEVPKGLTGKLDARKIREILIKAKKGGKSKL

SMILES | composite z-score [1] | composite z-score [2] | composite z-score [3] | composite z-score [4] | composite z-score [5] | composite z-score [6] | z-score [7] | composite z-score (Lefty1) | composite z-score [8] | z-score [9] | composite z-score [10] | z-score [11] | z-score [12] | z-score [13] | z-score [14] | composite z-score [15] | composite z-score [16] | composite z-score (Torsin-1A (Homo sapiens) [17]) | composite z-score (Torsin-1A (Homo sapiens) [18]) | composite z-score [19]
CCCNC(=O)[C@@]1(Sc2ccc(C)cc2)CC(=O)N(C2Cc3ccccc3C2)[C@@H]1c1ccc(CO)cc1I | 1.59 | 0.255 | 0.371 | 0.34 | 1.01 | -0.209 | 1.87 | 0.489 | 0.157 | -0.767 (inactive) | 0.196 | -0.812 (inactive) | 0.594 (inactive) | -0.374 (inactive) | 1.73 (inactive) | 0.419 | 0.27 | 0.418 | 0.309 | 0.737
CN(C)C(=O)[C@]1(CCC(=O)OC(C)(C)C)N=C(c2ccc(OCCCO)cc2)O[C@@H]1c1ccccc1CN=[N+]=[N-] | 1.31 | 1.21 | 0.706 | 0.961 | 1.25 | -0.0399 | 1.03 | 0.0183 | 1.42 | -0.703 (inactive) | 1.44 | -1.5 (inactive) | -1.42 (inactive) | -0.744 (inactive) | -0.147 (inactive) | 0.588 | -0.071 | 1.53 | 1.24 | -0.646
CN(C)C(=O)[C@@]1(Cc2ccccc2CN=[N+]=[N-])N=C(c2ccc(OCCCO)cc2)O[C@H]1c1ccccc1N=[N+]=[N-] | 2.09 | 1.27 | 0.801 | 0.983 | 0.711 | -0.0088 | -1.02 | 0.627 | 1.22 | -6.81 (inactive) | 0.0168 | -4.96 (inactive) | -0.638 (inactive) | 1.74 (inactive) | -1.69 (inactive) | 1.51 | 0.439 | 0.504 | 1.21 | 0.66
OCCCC1=CC(c2ccc(CN3CCCC3)cc2)N(Cc2cc3c(cc2Br)OCO3)CC1 (stereo not given) | 0.448 | 0.049 | 0.172 | 0.65 | 1.07 | 0.262 | 0.157 | 0.695 | 0.266 | 0.391 (inactive) | 0.268 | -1.1 (inactive) | -0.808 (inactive) | -0.932 (inactive) | 0.821 (inactive) | 0.0246 | -0.152 | 0.763 | 0.585 | 1.04
C=C[C@@H](OC)[C@H](OC(=O)Nc1ccc(OC)cc1)c1ccc(O)c(F)c1 | 0.0143 | -0.0707 | 0.0004 | -0.808 | 1.2 | 0.659 | -0.116 | 1.35 | -0.251 | -3.89 (inactive) | -0.182 | -2.63 (inactive) | -0.238 (inactive) | 2.21 (inactive) | 1.53 (inactive) | -0.938 | -0.197 | 0.281 | -0.278 | 1.96
